Records with an inconclusive call do not appear. Some structures have more than one record in an assay (separate samples or runs), and their calls can disagree. Activity calls are given as the source filed them. Rule for the calls, unless noted: active = hit-call score of the fitted dose curve at least 0.9, where 1 is the maximum; inconclusive = response in the unintended direction; inactive = score below 0.9.
What was measured:
[1] = system: Thyroperoxidase (TPO), gene 54314; assay: CCTE_Simmons_AUR_rTPO: CCTE's Amplex UltraRed Assay for Thyroperoxidase (TPO) Inhibition, Simmons Lab (AID 2283662);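 for AC50: potency for loss of signal meaning inhibition of peroxidase activity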
In short: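 Rat thyroid microsomes (5 ug protein) were incubated with test compound (8 concentrations, 5 nM–87.5 uM final, 0.5% DMSO), 25 uM Amplex UltraRed and 300 uM H2O2 in 200 mM phosphate buffer for 30 min at 37C in the dark; fluorescence read at 544/590 nm.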

[2] = CCTE_Simmons_CellTiterGLO_HEK293T: Viability Assessment in CCTE's Assays for Thyroperoxidase (TPO) Inhibition, Simmons Lab (AID 2283665);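 for AC50: cells exposed to compound for 24 h before readout; actives reduce ATP signal below DMSO vehicle meaning cytotoxicity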
In short: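 HEK293T cells in DMEM with 1% FBS, dosed 24 h at 37C with 8 concentrations, 5 nM–87.5 uM final, 0.5% DMSO. ATP measured by CellTiter Glo luminescence; loss of signal vs DMSO, three biological replicates.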

[3] = Tanguay_ZF_120hpf_TR_legacy: (Legacy) Oregon State University Tanguay Lab 120 Hour Post-fertilization zebrafish Assay for Touch Response (AID 2283667)
In short: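 Tropical 5D wild-type zebrafish embryos were exposed statically in sealed, foil-covered plates at 28C until 120 hpf, with 0.64% (vol/vol) final DMSO. Touch response was scored as present or absent; embryos that died were not scored.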

[4] = CCTE_Padilla_ZF_144hpf_TERATOSCORE: (Legacy) CCTE's 144 Hour Post-fertilization zebrafish Assay Teratoscore, Padilla Lab (AID 2283679; active = hit-call score of the fitted dose curve at least 0.9, where 1 is the maximum; inactive = score below 0.9;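 for AC50: zebrafish embryos with chorions exposed by immersion from 6-8 hpf to 5 dpf with daily renewal; teratogenicity score from eye scoring of death hatching and malformations at 144 hpf; higher score means more developmental defects relative to DMSO baseline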)
In short: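 Larvae scored by eye at 144 hpf for death, hatching and malformations after a day in clean Hanks'. Before that, daily-renewed exposure at 80 uM (0.4% DMSO, 26C) from roughly 6-8 hpf through 5 dpf, 4 embryos per chemical.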

[5] = Tanguay_ZF_120hpf_ActivityScore_legacy: (Legacy) Oregon State University Tanguay Lab 120 Hour Post-fertilization zebrafish Assay Score for Activity (AID 2283742);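 for AC50: static exposure from 6 hpf until 120 hpf at 28 °C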
In short: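 Tropical 5D wild-type zebrafish embryos, dechorionated with pronase at 4 hpf, were exposed singly from 6 hpf to 120 hpf statically at 28C in 0.64% DMSO. Malformations and mortality were scored as binary by brightfield, with the activity score combining 18 morphology components.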

[6] = STM_H9_OrnithineISnorm_perc: Stemina devTOX quickPredict H9 human embryonic stem cell (hESC)-based Assay for Ornithine (ORN) Metabolite Biomarker, Normalized (AID 2283712; active = hit-call score of the fitted dose curve at least 0.9, where 1 is the maximum; inactive = score below 0.9;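 note: ornithine released into spent medium during last day measured by mass spectrometry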)
In short: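 Undifferentiated H9 hESCs exposed 72 h with daily media and compound renewal; final 24-h conditioned medium analysed by UPLC-HRMS. Ornithine peak area normalised to spiked C13 standard and to median 0.1% DMSO control; viability by CellTiter-Fluor.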

[7] = STM_H9_CystineISnorm_perc: Stemina devTOX quickPredict H9 human embryonic stem cell (hESC)-based Assay for Cystine (CYSS) Metabolite Biomarker, Normalized (AID 2283713; active = hit-call score of the fitted dose curve at least 0.9, where 1 is the maximum; inactive = score below 0.9)
In short: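 Undifferentiated H9 hESCs exposed 72 h, compound and media replaced every 24 h; final 24-h media analysed by UPLC-HRMS. Cystine normalized to C13 spike-in standard and median 0.1% DMSO control.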

[8] = STM_H9_OrnCyssISnorm_ratio: Stemina devTOX quickPredict H9 human embryonic stem cell (hESC)-based Assay for Ornithine (ORN):Cystine (CYSS) Ratio (AID 2283714)
In short: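 Undifferentiated H9 hESCs were exposed to compound for 72h with media and chemical replaced every 24h. Final 24-h conditioned media were deproteinized and analysed by UPLC-HRMS. ORN and CYSS peak areas were normalized to C13 internal standards and the ratio taken versus 0.1% DMSO.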

[9] = CEETOX_H295R_MTT_cell_viability: Viability Assessment in the CeeTox HT-H295R MTT Assay (AID 2283718; active = hit-call score of the fitted dose curve at least 0.9, where 1 is the maximum; inactive = score below 0.9;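 for AC50: curve fitted both ways so AC50 may mark viability loss or gain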)
In short: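 H295R cells prestimulated 48 h with 10 uM forskolin, then exposed 48 h to test chemical (0.1% DMSO final). Viability by MTT (0.5 mg/ml, 4 h, 37 C), absorbance 570/650 nm; percent change versus DMSO, bidirectional fit.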

[10] = read-out: Cytochrome P450 (CYP24A1_1), CYP24A1 (gene 1591); assay: LTEA_HepaRG_CYP24A1_1: Life Technologies and Expression Analysis (LTEA) Assay for Cytochrome P450 (CYP24A1_1) using HepaRG (AID 2283671; active = hit-call score of the fitted dose curve at least 0.9, where 1 is the maximum; inactive = score below 0.9); settings: mRNA level, 48 h; actives raise or lower the signal
In short: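 HepaRG, 48 h exposure, 8-pt half-log series from 100 uM in 0.5% DMSO, duplicates. Readout: TaqMan qRT-PCR of CYP24A1 mRNA, housekeeping-normalized (ACTB/GAPDH/POLR2A). Bidirectional curve fit vs DMSO baseline.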

## O=C1O[C@H]([C@@H](O)CO)C(O)=C1O
[1]
  AC50: 43.8 µM (active)
[2]
  outcome: inactive
[3]
  outcome: inactive
[4]
  outcome: inactive
[5]
  outcome: inactive

## O=C(O)Cc1cc(I)c(Oc2ccc(O)c(I)c2)c(I)c1
[1]
  AC50: 0.32 µM (active)
[2]
  outcome: inactive
[3]
  outcome: inactive
[4]
  AC50: 0.101 µM (active)
[5]
  AC50: 31.3 µM (active)

## CC[C@H](NC(=O)c1cc(F)ccc1NS(=O)(=O)c1cccc2cccnc12)c1ccccc1
[3]
  outcome: inactive
[4]
  outcome: inactive
[6]
  outcome: inactive
[7]
  outcome: inactive
[5]
  outcome: inactive

## NC(=O)c1nc(-c2cccc(-c3cc(F)ccc3OCC(F)(F)C(F)(F)F)c2)n[nH]1
[3]
  AC50: 26.6 µM (active)
[4]
  AC50: 1.08 µM (active)
[6]
  outcome: inactive
[7]
  AC50: 3.59 µM (active)
[8]
  AC50: 3.99 µM (active)
[9]
  outcome: inactive
[5]
  AC50: 30.9 µM (active)

## Oc1ccccc1
[1]
  AC50: 23.6 µM (active)
  outcome: inactive
[2]
  outcome: inactive
[3]
  outcome: inactive
[5]
  outcome: inactive

## CCCCOC(=O)c1ccc(O)cc1
[3]
  AC50: 49.3 µM (active)
[4]
  AC50: 5.07 µM (active)
[6]
  AC50: 42.3 µM (active)
[7]
  outcome: inactive
[8]
  outcome: inactive
[9]
  outcome: inactive
[5]
  AC50: 41 µM (active)

## CO[C@H]1/C=C/O[C@@]2(C)Oc3c(C)c(O)c4c(O)c(c(/C=N/N5CCN(C)CC5)c(O)c4c3C2=O)NC(=O)/C(C)=C\C=C\[C@H](C)[C@H](O)[C@@H](C)[C@@H](O)[C@@H](C)[C@H](OC(C)=O)[C@@H]1C
[1]
  AC50: 3.3 µM (active)
[2]
  outcome: inactive
[3]
  outcome: inactive
[6]
  outcome: inactive
[7]
  AC50: 3.27 µM (active)
[8]
  AC50: 4.04 µM (active)
[9]
  outcome: inactive
[5]
  outcome: inactive

## O=C(Nc1ccc(Cl)cc1)Nc1ccc(Cl)c(Cl)c1
[1]
  AC50: 18.9 µM (active)
[2]
  AC50: 1.73 µM (active)
[3]
  outcome: inactive
[4]
  AC50: 5.19 µM (active)
[6]
  AC50: 0.000976 µM (active)
[7]
  outcome: inactive
[8]
  outcome: inactive
[9]
  outcome: inactive
[5]
  outcome: inactive

## COc1ccc2cc(S(=O)(=O)N[C@H](CC(=O)N[C@H](Cc3ccc(CN4[C@H](C)CCC[C@@H]4C)cc3)C(=O)N(C)C(C)C)c3ccc4c(c3)OCO4)ccc2c1
[3]
  outcome: inactive
[4]
  AC50: 52.9 µM (active)
[6]
  AC50: 18.4 µM (active)
[7]
  AC50: 22.6 µM (active)
[8]
  AC50: 23 µM (active)
[5]
  outcome: inactive

## CCN(CC)C(=O)c1cc(S(=O)(=O)Cc2ccccc2)c(N2CCC(c3ccccc3)CC2)cc1N(CC)CCN(C)C
[3]
  outcome: inactive
[10]
  outcome: inactive
[4]
  AC50: 20.7 µM (active)
[5]
  AC50: 17.2 µM (active)

## CC(C)(C)c1cc(/C=C2\SC(N)=NC2=O)cc(C(C)(C)C)c1O
[1]
  AC50: 5.18 µM (active)
[2]
  AC50: 8.58 µM (active)
[3]
  outcome: inactive
[4]
  AC50: 4.17 µM (active)
[6]
  outcome: inactive
[7]
  AC50: 5 µM (active)
[8]
  AC50: 3.33 µM (active)
[9]
  outcome: inactive
[5]
  AC50: 47.2 µM (active)

## O=c1c(-c2ccc(O)cc2)coc2cc(O)cc(O)c12
[1]
  AC50: 3.6 µM (active)
[3]
  outcome: inactive
[4]
  AC50: 24.5 µM (active)
[6]
  AC50: 48.8 µM (active)
[7]
  AC50: 71.6 µM (active)
[8]
  AC50: 73.7 µM (active)
[9]
  AC50: 28.7 µM (active)
[5]
  AC50: 20 µM (active)

## CN(C[C@@H](CC[N+]12CCC(C3CCCCC3)(CC1)CC2)c1ccc(Cl)c(Cl)c1)C(=O)c1cc(C(F)(F)F)cc(C(F)(F)F)c1
[1]
  AC50: 43.8 µM (active)
[2]
  AC50: 9.54 µM (active)
[3]
  outcome: inactive
[4]
  AC50: 4.91 µM (active)
[6]
  AC50: 7.48 µM (active)
[7]
  AC50: 16.4 µM (active)
[8]
  AC50: 14.4 µM (active)
[5]
  AC50: 46.9 µM (active)

## Cc1ccc2oc(CN(Cc3ccccc3)C(=O)Nc3c(F)cc(F)cc3F)c(-c3ccc(Cl)cc3)c2c1
[3]
  outcome: inactive
[4]
  outcome: inactive
[9]
  outcome: inactive
[5]
  outcome: inactive

## CC(C)(c1cc(Br)c(O)c(Br)c1)c1cc(Br)c(O)c(Br)c1
[1]
  AC50: 18.5 µM (active)
[2]
  AC50: 14.7 µM (active)
[3]
  outcome: inactive
[4]
  AC50: 4.24 µM (active)
[6]
  outcome: inactive
[7]
  outcome: inactive
[8]
  outcome: inactive
[9]
  outcome: inactive
[5]
  AC50: 1.99 µM (active)

## Clc1ccccc1C(c1ccccc1)(c1ccccc1)n1ccnc1
[3]
  AC50: 25 µM (active)
[4]
  AC50: 1.53 µM (active)
[9]
  outcome: inactive
[5]
  outcome: inactive

## Clc1cc(Cl)c2c(c1)N=C1CCCCCN1C2
[3]
  AC50: 15.7 µM (active)
[4]
  AC50: 12.2 µM (active)
[6]
  outcome: inactive
[7]
  outcome: inactive
[8]
  outcome: inactive
[9]
  outcome: inactive
[5]
  AC50: 18 µM (active)

## COc1cc(C(=O)NC2CCN(C)CC2)ccc1Nc1ncc2c(n1)N(C1CCCC1)CC(F)(F)C(=O)N2C
[1]
  AC50: 40.7 µM (active)
[2]
  AC50: 15.3 µM (active)
[3]
  AC50: 36.1 µM (active)
[4]
  AC50: 24.1 µM (active)
[6]
  AC50: 0.0393 µM (active)
[7]
  AC50: 0.0284 µM (active)
[8]
  AC50: 0.0311 µM (active)
[5]
  AC50: 40 µM (active)

## CCCCCc1ccc(N)cc1
[1]
  AC50: 0.0637 µM (active)
[2]
  AC50: 26.7 µM (active)
[3]
  outcome: inactive
[4]
  AC50: 65.9 µM (active)
[9]
  outcome: inactive
[5]
  outcome: inactive

— PubChem BioAssay (EPA / NIEHS)
